Results on 31 compounds are retold here after PubChem BioAssay (Tox21).

Results filed as inconclusive are left out. Entries that show only a call come without a potency. A number with no mark means an inactive call. The source made the active and inactive calls. Unless noted, the call rests on the fitted dose curve.

D(2) dopamine receptor (Homo sapiens), sequence (P14416 whole entry, looked up): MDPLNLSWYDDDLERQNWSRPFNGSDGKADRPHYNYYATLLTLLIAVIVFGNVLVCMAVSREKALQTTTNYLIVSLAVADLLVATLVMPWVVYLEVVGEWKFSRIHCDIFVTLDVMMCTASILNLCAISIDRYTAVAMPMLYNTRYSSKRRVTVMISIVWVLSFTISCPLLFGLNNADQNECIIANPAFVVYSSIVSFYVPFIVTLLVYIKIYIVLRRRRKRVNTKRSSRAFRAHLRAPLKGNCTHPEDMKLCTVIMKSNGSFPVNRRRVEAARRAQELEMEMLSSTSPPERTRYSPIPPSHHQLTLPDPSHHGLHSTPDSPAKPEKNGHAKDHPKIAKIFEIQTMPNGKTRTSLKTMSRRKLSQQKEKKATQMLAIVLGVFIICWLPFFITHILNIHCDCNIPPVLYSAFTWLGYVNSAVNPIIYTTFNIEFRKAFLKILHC

The target of the first assay is D(2) dopamine receptor (Homo sapiens) (UniProt P14416). Description: Dopamine D2 receptor (DRD2) small molecule agonists, cell-based qHTS assay (AID 1963594). Further: nearly all actives have a fitted effect of over 35% in size. Particulars: HEK293-DRD2 cAMP HTRF, agonist mode, 30 min; series mostly up to 92.4 µM. The procedure, abridged:
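HEK293 cells stably expressing human DRD2, pre-treated with PDE inhibitor Ro20-1724 (0.1 mM final) and compound 10 min at room temperature, then stimulated with NKH477 (200nM […]) for 30 min. cAMP read by HTRF (665/620 nm).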
On the technique in general: Quantitative high-throughput screening tests each substance at several concentrations.
`CSc1ccc(Oc2ccc(S(N)(=O)=O)cc2CN(C)C)cc1C`: the Potency result was “inactive”.
On the same count and under the same terms, as for `CCc1ccc2c(c1)C(=O)c1ccccc1C2=O`, the entry is “inactive”; as for `OCCOCC#CCOCCO`, “inactive”; as for `COC(OC)(C(=O)c1ccccc1)c1ccccc1`, “inactive”.
Same read-out and setting: as for `Cc1c(Nc2ncccc2C(=O)O)cccc1C(F)(F)F`, the entry is “inactive”; as for `CC1(C)[C@@H](O)CC[C@]2(C)[C@H]3C(=O)C=C4[C@@H]5C[C@@](C)(C(=O)O)CC[C@]5(C)CC[C@@]4(C)[C@]3(C)CC[C@@H]12`, “inactive”; as for `CCCCCCCCS(=O)(=O)O`, “inactive”.

For a further assay the target is unchanged. Nature of the assay: Dopamine D2 receptor (DRD2) small molecule antagonists, cell-based qHTS assay (AID 1963595; active means well fitted inhibition curve with a large enough effect in the signal ratio in the repeat runs, with a control signal flat; the % refers to the signal ratio). Particulars: HEK293-DRD2 cAMP HTRF antagonist mode; series mostly up to 92.4 µM. The procedure, abridged:
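HEK293 cells stably expressing DRD2, preincubated with 0.1 mM Ro20-1724 and compounds 10 min, were stimulated with 200 nM NKH477 plus 12 nM quinpirole for 30 min at room temperature; cAMP measured by HTRF (665/620 nm).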
On to `CCCCCCCOC(=O)CCC`, for which the Potency result is “inactive”.
On the same count and under the same terms, as for `CCCCCCCCC(=O)OCC(C)OC(=O)CCCCCCCC` (configuration not stated), the entry is “inactive”.
On to `CCN1/C(=C/C=C/c2sc3ccccc3[n+]2CC)Sc2ccccc21`, for which the activity change, negative = inhibition is -0.0645% [at 18.9 µM].
For the compound `c1cnc(N2CCN(Cc3ccc4c(c3)OCO4)CC2)nc1`, the Potency result was “inactive”.
Same read-out and setting: next, `C=C[Si]1(C)O[Si](C)(C=C)O[Si](C)(C=C)O[Si](C)(C=C)O1` (configuration not stated): “inactive”; `CCCNC(C)(C)COC(=O)c1ccccc1`: “inactive”.
The same measure, in the same setting: next, `CCCCCCCCCCl`: “inactive”.
On the same count and under the same terms, next, `CCCCCC(C)OC(=O)COc1ccc(Cl)c2cccnc12` (configuration not stated): “inactive”.
Consider `CC(=O)Nc1ccc(/C=N/NC(N)=S)cc1`, for which the Potency entry is “inactive”.
On to `C=O`, for which the Potency entry is “inactive”.
`CC(C)(C)C1=CC(=O)C=C(C(C)(C)C)C1=O`: the Potency result was “inactive”.
Same read-out and setting: as for `C=CC(=C)CCCC(C)(C)OC(C)=O`, the entry is “inactive”; as for `CC/C=C\CCCCCCCCCCOC(C)=O`, “inactive”; as for `O=c1[nH]c(=O)n([C@H]2C[C@H](O)[C@@H](CO)O2)cc1C(F)(F)F`, “inactive”.
With `Cc1cc(O)c2c(O)c3c(O)cccc3cc2c1`, the Potency entry was “inactive”.
The same measure, in the same setting: as for `Cc1ccc(Br)cc1`, the entry is “inactive”.
Still for that read-out and setting: next, `CC1CCC(CO)CC1` (configuration not stated): “inactive”.
Same read-out and setting: as for `C=Cc1ccc(OC(C)=O)cc1`, the entry is “inactive”; as for `Cc1cccc(N(C)C(=S)Oc2ccc3c(c2)C2CCC3C2)c1` (configuration not stated), “inactive”; as for `Cc1c(N)cccc1N`, “inactive”.
`CCC(CC)CO`: the Potency entry was “inactive”.
In the case of `Cc1c(N)c(=O)n(-c2ccccc2)n1C`, the Potency result was “inactive”.
Still for that read-out and setting: as for `C=C[Si](OC(C)=O)(OC(C)=O)OC(C)=O`, the entry is “inactive”.
In the case of `CCc1ccc2c(c1)C(=O)c1ccccc1C2=O`, the Potency result was “inactive”.
The same measure, in the same setting: next, `OCCOCC#CCOCCO`: “inactive”; `Cc1ccc(O)c2ncccc12`: “inactive”; `COC(OC)(C(=O)c1ccccc1)c1ccccc1`: “inactive”.
On the same count and under the same terms, as for `Cc1c(Nc2ncccc2C(=O)O)cccc1C(F)(F)F`, the entry is “inactive”; as for `CC1(C)[C@@H](O)CC[C@]2(C)[C@H]3C(=O)C=C4[C@@H]5C[C@@](C)(C(=O)O)CC[C@]5(C)CC[C@@]4(C)[C@]3(C)CC[C@@H]12`, “inactive”.
On the same count and under the same terms, as for `CCCCCCCCS(=O)(=O)O`, the entry is “inactive”.
